From PubChem BioAssay
This is a sample that favours compounds with a hit; in the whole collection about 0.84% have one here.
PPARg SRC-3 ag: PPARgamma agonists recruiting SRC-3 coactivator, primary screen, biochemical. Peroxisome proliferator-activated receptor gamma (Homo sapiens), P37231. biochemical PPARgamma/SRC-3 coactivator recruitment assay. activation, % at 8 µM. 200,000 tested, 0.26% active; in the data active means activation above about 23%;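 further: 0% = DMSO and 100% = reference agonist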
Target sequence (P37231 whole entry, looked up): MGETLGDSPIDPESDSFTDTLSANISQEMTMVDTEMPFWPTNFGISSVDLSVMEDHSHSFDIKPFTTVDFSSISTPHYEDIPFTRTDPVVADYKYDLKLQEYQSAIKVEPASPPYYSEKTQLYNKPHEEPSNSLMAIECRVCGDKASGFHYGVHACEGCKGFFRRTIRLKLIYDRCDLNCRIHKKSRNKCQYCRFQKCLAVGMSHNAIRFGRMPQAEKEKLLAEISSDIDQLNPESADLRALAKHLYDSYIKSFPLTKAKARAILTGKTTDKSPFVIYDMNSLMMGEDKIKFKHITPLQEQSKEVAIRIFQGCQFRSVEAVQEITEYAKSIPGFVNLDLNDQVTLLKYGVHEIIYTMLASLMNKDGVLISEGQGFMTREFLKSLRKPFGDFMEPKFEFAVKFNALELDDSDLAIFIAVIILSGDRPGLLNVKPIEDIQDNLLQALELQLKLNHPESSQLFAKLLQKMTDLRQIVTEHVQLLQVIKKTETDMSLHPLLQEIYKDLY
PPARg SRC-2 ag: agonists of PPARg-SRC-2 recruitment, primary screen, biochemical, HTS. Peroxisome proliferator-activated receptor gamma (Homo sapiens), P37231. 200,000 tested, 0.34% active. AID 1032, 2008. activation, % at 8 µM. PPARgamma LBD-SRC-2 recruitment; in the data active means activation above about 22%;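 further: 0% = vehicle and 100% = reference agonist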
SRC1 TRFRET art: TR-FRET detection interference compounds, primary screen, artefact control for PPARgamma SRC-1 recruitment agonists, biochemical, TR-FRET emission ratio. 99,000 tested, 0.34% active. AID 1051, 2008. TR-FRET ratio at 8 µM. TR-FRET detection artefact counter-screen; hits give high values; in the data active means TR-FRET ratio above about 2300
PPARg SRC-1 ag: PPARgamma agonists recruiting SRC-1 coactivator, primary screen, biochemical. Peroxisome proliferator-activated receptor gamma (Homo sapiens), P37231. PPARgamma-SRC-1 coactivator recruitment biochemical assay. activation, % at 8 µM. 200,000 tested, 0.41% active; in the data active means activation above about 19%;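 further: 0% = DMSO and 100% = reference agonist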
SRC2 TRFRET art: TR-FRET signal artefacts, primary screen, artefact control for PPARgamma SRC-2 agonist project, biochemical; AID 1049, 2008; TR-FRET ratio at 8 µM; TR-FRET artefact counter-screen; hits give high values; 200,000 tested, 0.4% active
SRC3 TRFRET art: TR-FRET detection interference compounds, artefact control for PPARgamma SRC-3 recruitment agonists, biochemical, TR-FRET ratio; TR-FRET artefact counter-screen, PPARgamma/SRC-3 format; hits give high values; TR-FRET ratio at 8 µM; 99,000 tested, 0.39% active; AID 1048, 2008
* = called active by the depositor; . = no result shown; + = active, no number. Unless noted, no stated cut-off is given here; in the data, active means TR-FRET ratio above about 2000; inactive means the rest.

SMILES	PPARg SRC-3 ag	PPARg SRC-2 ag	SRC1 TRFRET art	PPARg SRC-1 ag	SRC2 TRFRET art	SRC3 TRFRET art
CC(=O)Oc1ccc2ccccc2c1C(NC(=O)Cc1ccccc1)c1ccc(Cl)cc1 (stereo not given)	-12	2	.	-2	1600	.
OC1(c2ccc(Br)cc2)CN(c2ccccc2)C2=[N+]1CCS2 (stereo not given)	8	3	1718	4	1571	2102*
COc1ccccc1OCC(=O)Nc1nc(-c2ccc(S(=O)(=O)N3CCOCC3)cc2)cs1	-10	1	.	-2	2294*	.
CCOc1ccc(N2C(=O)CC(NCCNc3ccc(C(=O)c4cccs4)cc3)C2=O)cc1 (stereo not given)	1	2	2007	5	1690	1661
O=C(NCc1ccco1)N1c2ccccc2Sc2ccccc21	4	3	.	0	1601	.
N#Cc1cc(C(=O)c2ccccc2OCC(=O)Nc2ccccc2Cl)cn(C2CCCCC2)c1=O	1	11	1593	4	1657	2092*
O=C(NCc1cccc(F)c1)c1ccc(N2C(=O)Cn3c(cc4sccc43)C2=O)cc1	0	-4	2114	-2	1654	2155*
Cc1csc(C(C#N)C(=O)c2ccncc2)n1 (stereo not given)	4	31*	1677	11	2112*	1733
C#CCn1c(=NC(=O)c2ccc(Br)s2)sc2cc(NC(C)=O)ccc21	7	3	1868	4	1669	1650
COc1ccc(OC)c2c1sc(=NC(=O)C(C)(C)C)n2C	32*	121*	.	4	4080*	.
Cc1cc(OCC(=O)Nc2ccc3oc(-c4ccncc4)nc3c2)ccc1Cl	1	9	.	42*	1643	.
COc1ccc(NC(=O)C(=O)NCCN2CCN(C(=O)c3ccco3)CC2)cc1	-1	10	1874	9	1689	1928
N#Cc1c(-c2ccc(Br)cc2)cc(-c2cccnc2)nc1N	11	1	1900	6	1568	2107*
CC(C)CCNC(=O)NC(=O)COC(=O)/C=C/c1cccc([N+](=O)[O-])c1	3	3	1733	13	1343	1560
NC1=CC(=O)c2cccc3cccc1c23	26*	13	.	17	1735	.
CC(=O)Nc1nc2c(s1)C(=O)NCCC2	5	7	1670	3	1582	1624
Cc1cccc(NC(=O)CNC(=O)COc2cc(F)ccc2[N+](=O)[O-])c1C	-2	4	1909	7	1859	1582
CCOC(=O)COc1ccc(/C=C2\NC(=S)N(CC)C2=O)cc1	0	94*	1582	-6	3635*	1401
O=C(COC(=O)c1ccccc1NC(=O)c1ccco1)NC1CCS(=O)(=O)C1 (stereo not given)	-1	7	1617	-2	1513	1476
COc1cc(OC)c(-c2c3cc(O)c(=O)cc-3oc3cc(O)c(O)cc23)cc1OC	3	8	2053	1	1611	1808
Cc1ccc2nc(-c3cccnc3SCC(=O)N3c4ccccc4CC3C)[nH]c2c1 (stereo not given)	5	4	.	3	2147*	.
Cn1c(=O)c(C(=O)NC2CCCCCCC2)c(O)c2ccccc21	-2	8	3217*	50*	1608	1661
Cc1cnc(N)c2c(=O)oc3ccccc3c12	7	5	.	1	2018*	.
CCOC(=O)Cn1c(=NC(=O)c2sc3ccccc3c2Cl)sc2cc(S(N)(=O)=O)ccc21	+	5	1761	10	1690	5980*
O=C(Nc1nc(-c2cccs2)cs1)c1cccc(S(=O)(=O)N2CCCCCC2)c1	-1	2	.	3	2098*	.
SMILES	PPARg SRC-3 ag	PPARg SRC-2 ag	SRC1 TRFRET art	PPARg SRC-1 ag	SRC2 TRFRET art	SRC3 TRFRET art
COc1cccc(/C=N/NC(=O)c2csc(-n3nc(C)cc3C(F)(F)F)n2)c1	27*	9	.	4	1596	.
CCc1cc2c(=O)c(-c3nc(C)cs3)c(CCCC(=O)O)oc2cc1O	4	2	1835	4	1611	1707
S=C(c1ccc(-c2cccc(Cl)c2)o1)N1CCCCC1	8	13	2350*	-10	1774	1800
COc1ccc2cc(Br)ccc2c1CC(=O)NC(C)(C)C	17	14	2214	10	2017*	2048
NNc1nc2c(-c3ccc(F)cc3)nnn2c2ccccc12	6	9	1861	24*	1767	1482
C=CCn1c(CNC(=O)c2ccccc2F)nnc1SCc1nc2ccccc2c(=O)[nH]1	-1	0	1759	-3	1588	1281
C/C(=N/NS(=O)(=O)c1ccc(C)cc1)c1cccc(NC(=O)c2cccc(Cl)c2)c1	-1	7	.	9	1498	.
OC1(c2ccc(Cl)cc2)CN(c2ccccc2)C2=[N+]1CCS2 (stereo not given)	5	6	1791	8	1612	1793
Oc1ccc(Cl)cc1C1=NNC(c2cc(Br)cc3c2OCOC3)C1 (stereo not given)	17	11	2488*	17	1882	1946
Cc1sc2ncnc(SCC(=O)Nc3nc(-c4ccc(F)c(F)c4)cs3)c2c1C	-2	2	1937	2	1524	1670
COc1cccc(-c2csc(N3CCN(C(=O)NC45CC6CC(CC(C6)C4)C5)CC3)n2)c1	11	0	.	0	2123*	.
COc1cccc(NC(=S)NCc2ccc3c(c2)cc(C)n3C)c1	0	-1	2579*	3	1922	2011
CC1CCCCN1C(=O)Nc1cccc(C(F)(F)F)c1 (stereo not given)	6	5	2319*	13	1781	1831
CCc1cc(=O)oc2cc3occ(-c4ccc(OC)c(F)c4)c3cc12	-3	2	1857	-4	1419	1526
COc1ccccc1CNC(=O)C1(NC(=O)Nc2ccc(C)cc2)CCCCC1	2	8	1709	7	1716	1633
Cc1ccc(-n2c(-c3nn(C)cc3Cl)n[nH]c2=S)cc1	8	6	1918	4	1643	1528
Cn1c2c(c(=O)[nH]c1=O)C(c1cccc(O)c1)C1=C(N2)c2ccccc2C1=O (stereo not given)	3	7	1780	6	1701	1534
CN1/C(=C\C(=O)Nc2ccc(Cl)cc2)C(C)(C)c2ccccc21	-5	4	1653	0	1427	1551
Cc1ccc(-c2ccc(C3C(C#N)=C(N)Oc4n[nH]c(C)c43)o2)cc1 (stereo not given)	14	-8	.	-1	1479	.
Cc1ccc(C)c(OCc2nc3ccc(S(=O)(=O)Nc4c(C)n(C)n(-c5ccccc5)c4=O)cc3[nH]2)c1	3	4	1748	7	1759	1496
CC1CC(C)(C)NC(=S)O1 (stereo not given)	-3	0	1778	5	1321	1457
